Source: PubChem BioAssay (National Center for Advancing Translational Sciences (NCATS))
Compounds with a hit are over-represented: about 14% of the library has one in this group of screens.
LASV entry inh – Lassa virus entry inhibition | Lassa virus pseudotype entry inhibition, cell reporter | Potency, µM (top dose mostly 37.9 µM), inactives show at the highest dose activity change, negative = inhibition, hits mostly inhibitors | 300,000 compounds, 1.2% hits; calls by dose curve; tested in HEK293 cells; also: potency is read from the fitted curve at half-maximal effect; nearly all actives have a fitted effect of over 50% in size
HCMV inh – blocks human cytomegalovirus replication | HFF cells, HCMV-luciferase reporter, 72 h; stronger effect = lower value | activity change, negative = inhibition, % at 57.5 µM | 410,000 compounds, 4.5% hits | AID 1259415; in the data active = activity change below about -60%; inconclusive = no clear call, values can overlap the other calls; inactive = above about -39%
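Two compound doses tested in HFFs infected with HCMV-luciferase, MOI 1 PFU/cell, 72 h at 37C. Lysate luminescence read with OneGlo; data normalized against buffer-only and 10uM Salinomycin inhibitor controls.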
Pf growth 96h – inhibits malaria parasite growth, 96 h; P. falciparum luciferase reporter growth, 96 h; 320,000 compounds, 6.9% hits; Potency, µM (doses to about 28.7 µM), for the others: at the top dose activity change, negative = inhibition, most hits filed as inhibitors; also: potency is read from the fitted curve at half-maximal effect
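Luminescence readout: decreased luciferase signal marks inhibited growth of reporter-expressing P. falciparum in infected red cells (2% hematocrit, 0.05% parasitemia final), exposed to compound two generations (96 h, 37 C, 5% CO2).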
Pf growth 48h – inhibits P. falciparum growth in the first generation, 48 h | P. falciparum luciferase growth in erythrocytes, 48 h | Potency, µM (series often up to 28.7 µM), inactives show at the top dose activity change, negative = inhibition, most hits filed as inhibitors | 310,000 compounds, 5.9% hits; also: potency is read from the fitted curve at half-maximal effect
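Cell-based growth assay: transgenic P. falciparum expressing firefly luciferase, cultured in red cells within RPMI 1640 containing 0.5% w/v Albumax, 24 mM bicarbonate and gentamycin. A drop in luciferase activity indicates inhibition.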
Marburg entry inh – Marburg virus entry inhibition; Marburg virus pseudotyped entry inhibition, cell reporter; Potency, µM (doses to about 37.8 µM), for the others: at the top dose activity change, negative = inhibition, hits mostly inhibitors; 300,000 compounds, 1.8% hits; AID 540276; calls by dose curve; tested in HEK293 cells; also: potency is read from the fitted curve at half-maximal effect
HCV inhibitor – blocks hepatitis C virus | Huh7.5.1 HCVcc-Cre infection, luciferase reporter, 44 h | Potency, µM (doses to about 41.8 µM), inactives show top-dose activity change, negative = inhibition, actives largely listed as inhibitors | 340,000 compounds, 3.4% hits | AID 651820; also: potency is read from the fitted curve at half-maximal effect
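Whole-lifecycle infectious HCVcc-Cre system; cells 1,000/well, compound then virus (~0.5 moi) added 4 h after plating, 44 h culture. Luciferase read 15 sec following 15 min substrate incubation, room temp.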
The depositor's hits bear a star; ? = inconclusive; nt = not tested or not shown; [ ] = another dose, or the depositor's remark. Unless noted, calls follow the shape of the dose curve; as a rule, active = well fitted inhibition curve with a large enough effect; inconclusive = small, poorly fitted or top-dose-only effect, or another doubt; inactive = no such curve, though single readings can be large or run the other way. % is scaled to controls: 0 for no effect and ±100 for the full control effect.

SMILES	LASV entry inh	HCMV inh	Pf growth 96h	Pf growth 48h	Marburg entry inh	HCV inhibitor
CCCCS(=O)(=O)N1CCN(C(=N)N[N+](=O)[O-])CC1	21.5%	-62.4*	?	5.5%	10.2%[46.1 µM]	21.1%
CCOC(=O)C1(CCOc2ccccc2)CCN(Cc2ccc(OCC)c(CO)c2)CC1	nt	-19.7	nt	nt	nt	14.1µM*
CCCCCn1c(CCC(=O)Oc2ccccc2OC)nc2c1c(=O)[nH]c(=O)n2CCCC	-28.1%	7.6	13.1µM*	nt	19.7%	18.3%
COc1cccc(-n2c(=S)[nH]c3ccccc3c2=O)c1	-21.0%[46.1 µM]	-21.0	-12.3%	?	5.0%[46.1 µM]	19.5%
COc1ccc(N2C(N)=C(C#N)C(c3cc(CN4CCOCC4)cs3)C3=C2CCCC3=O)cc1 (stereo not drawn)	?	-0.6	nt	nt	nt	nt
COc1cccc(C(=O)c2cn(CC(=O)NCc3ccccc3Cl)c3nc(C)ccc3c2=O)c1	?	-24.8	nt	nt	nt	nt
COc1ccccc1C(=O)Nc1ccc2nc(SCC(=O)N(C)C)sc2c1	-6.9%	13.1	11.7µM*	?	-0.5%	-5.4%
COc1ccccc1N1CCN(C(=O)c2cc(S(=O)(=O)N3CCCCC3)ccc2C)CC1	-0.1%[46.1 µM]	15.8	nt	nt	?	-12.6%
O=S(=O)(c1cccc2ccccc12)N1CCC2CC1c1cc(-c3ccc4c(c3)OCO4)ccc12 (stereo not drawn)	nt	19.6	nt	nt	nt	nt
CC(C)Oc1ccc(C(=O)CCN2CCOCC2)cc1	nt	49.3	nt	nt	nt	2.6%
O=C(c1ccccc1)N1CCN(c2ccc(N3CCOCC3)nn2)CC1	2.3%	-24.2	-10.2%	?	-11.0%	9.5%
c1cn2cc(-c3ccc4c(c3)OCO4)nc2s1	10.3µM*	30.5	-17.6%	-18.2%	?	5.6%
Cc1ccsc1C(=O)C1CCCN(Cc2cnc(N3CCOCC3)s2)C1 (stereo not drawn)	?	-33.5	25.6%	-28.8%	?	?
Cc1ccc(Cl)cc1N1CCN(C2CCCCC2NS(=O)(=O)c2ccccc2)CC1 (stereo not drawn)	nt	nt	18.6%	?	nt	17.9%
Cc1ccc(C)c(N2CCN(C3CCCCC3NS(=O)(=O)c3ccccc3)CC2)c1 (stereo not drawn)	nt	nt	11.7µM*	?	nt	11.2µM*
O=C(COCc1cc(-c2cccs2)on1)N1CCN(c2cccc(Cl)c2)CC1	-0.7%[46.1 µM]	-9.7	nt	nt	nt	nt
C#CCOCCOCCOCCNc1nc(N2CCN(C(=O)[C@H](Cc3cc4ccccc4[nH]3)n3cc([C@@H](N)C(C)CC)nn3)CC2)nc(N2CCN(C(=O)[C@H](Cc3cc4ccccc4[nH]3)n3cc([C@@H](N)CC(C)C)nn3)CC2)n1 (stereo partly drawn)	nt	nt	?	11.7µM*	nt	nt
Clc1ccccc1CNCCc1c[nH]c2ccccc12	nt	-9.8	nt	nt	nt	nt
Cc1ccc(-c2nc3ncccc3o2)cc1NC(=O)c1ccc(-c2cccc(Cl)c2C)o1	27.0%[46.1 µM]	-2.7	nt	nt	nt	nt
CCOC(=O)[C@H]1[C@H]2COc3ccccc3[C@@H]2N2C(=O)c3cc(Br)ccc3NC(=O)[C@@]12C	nt	31.9	6.57µM*	4.15µM*	nt	-13.6%
CC1CCCCC1NC(=O)c1ccc(CNc2c(N3CCCC3)c(=O)c2=O)cc1 (stereo not drawn)	nt	-10.4	8.28µM*	-1.1%	nt	?
Cc1ccccc1N1C(=O)C(Oc2ccc(Cl)cc2)C1CNC(C)(C)C (stereo not drawn)	-9.0%	?	47.5%	11.7µM*	?	4.5%
CN(C)Cc1c(O)ccc2[nH]cnc12	8.0%	-94.9*	nt	7.1%	0.0%	?
CCC(C)(C)n1nnnc1C(c1cc2ccc(OC)cc2[nH]c1=O)N1CCN(C2CCCCC2)CC1 (stereo not drawn)	16.1%	-13.8	nt	10.4µM*	13µM*	?
CCOC(=O)C1(CCOC)CCN(C(=O)Cc2ccc3ccccc3c2)CC1	?	-23.8	?	-16.4%	10µM*	-5.6%
SMILES	LASV entry inh	HCMV inh	Pf growth 96h	Pf growth 48h	Marburg entry inh	HCV inhibitor
COCCN(C(=O)COC(=O)CCCc1c[nH]c2ccccc12)c1c(N)n(Cc2ccccc2)c(=O)[nH]c1=O	nt	24.9	nt	nt	nt	-4.7%
C=CCn1c(SCC(=O)Nc2cc3oc4ccccc4c3cc2OC)nnc1-c1cnccn1	-0.2%	-4.4	-15.4%	9.28µM*	?	12.6µM*
O=C(Nc1ccc(F)cc1F)NC1CCN(Cc2c(F)cccc2Cl)CC1	?	-68.3*	?	?	?	-0.6%
COc1ccc(CN2CC(=O)N(c3ccc(Cl)cc3)C2=S)cc1OC	0.5%[46.1 µM]	3.1	?	13.1µM*	-0.3%[46.1 µM]	-29.1%
CCCCOc1ccccc1N1CCN(CCCN2C(=O)C3CCCN3C2=O)CC1 (stereo not drawn)	nt	45.0	?	-18.8%	nt	2.2%
CC(NC(=O)C1CC1)c1ccc(-c2ccccc2)cc1 (stereo not drawn)	nt	-5.4	0.0%	7.2%	nt	-12.8%
CCc1ccc(S(=O)(=O)NCCc2csc(-c3ccccc3)n2)s1	10.2%	-63.1*	?	-28.1%	?	?
CC[N+](CC)(CC)CCCCOc1ccc2c(c1)C(=O)c1cc(OCCCC[N+](CC)(CC)CC)ccc1-2	nt	?	?	0.0657µM*	nt	?
CCOC(=O)C1(CCOc2ccccc2)CCN(Cc2ccc(CO)o2)CC1	-13.7%[46.1 µM]	-34.8	-25.3%	?	?	?
Cc1cc(C)c(OCC(=O)Nc2cccc(NC(=O)c3ccco3)c2)c(Br)c1	-11.7%	-75.9*	?	?	?	?
CC(C)CCNC(=O)CN1C(=O)c2cccnc2Sc2ccccc21	6.4%[46.1 µM]	26.6	nt	nt	nt	nt
Cc1ccc(NC(=O)c2nn(C34CC5CC(CC(C5)C3)C4)cc2[N+](=O)[O-])cc1	-18.4%	-75.6*	1.47µM*	?	?	?
COc1cccc(NC(=O)c2sc3nc(C)c(C(=O)Nc4ccc(C)cc4C)c(-c4cccs4)c3c2N)c1	?	?	nt	nt	2.3%[46.1 µM]	nt
CCC(Cc1ccccc1)NC(=O)c1ccc2nc(N3CCOCC3)sc2c1 (stereo not drawn)	nt	109.6	4.4%	-4.4%	nt	-26.2%
O=C(CCN1CCc2ccccc2C1)c1ccc2c(c1)OCCO2	?	nt	?	12.8%	-12.3%	10µM*
Cn1c(=O)[nH]c(=O)c2c1nc(Br)n2Cc1ccccc1Cl	7.6%	-18.9	3.7%	?	?	-11.5%
Cc1ccc(NC(=O)C(=O)NCC(c2cccnc2)N2CCN(Cc3ccccc3)CC2)cc1Cl (stereo not drawn)	7.4%[46.1 µM]	-10.5	nt	nt	nt	nt
COC(=O)c1cc(S(=O)(=O)NCc2cccc(Br)c2)c[nH]1	nt	-6.8	9.28µM*	8.9%	nt	-2.0%
COc1ccccc1CNc1nc(NCCN2CCNC2=O)c2sccc2n1	nt	-32.1	nt	nt	nt	nt
COc1cc(C(=O)OCc2cc(=O)oc3c(C)c(C)ccc23)ccc1OC(F)F	?	-64.9*	36.4%	20.8%	0.0%[46.1 µM]	-2.5%
O=C(Nc1cccc2ncccc12)c1ccc([N+](=O)[O-])o1	?	-99.8*	35.3%	?	?	25.1µM*
Cc1nn(-c2ccccn2)c2c1C(=O)C(Br)CC2 (stereo not drawn)	-4.9%	nt	29.6%	?	?	-5.1%
Cc1ccc2c(c1)C1C[N+](C)(CC(=O)c3ccc(Cl)cc3Cl)CCC1N2C(=O)c1ccc(F)cc1 (stereo not drawn)	nt	37.5	nt	nt	nt	12.6µM*
